Test results reported in the supplement of paper PMC9262897, “Low-cost anti-mycobacterial drug discovery using engineered E. coli” (Nature Communications, 2022).
Structures can show the parent of a compound that is named as a salt. ± gives the standard deviation of the averaged measurements.

What was measured:
Test in all cases: growth (OD600 after 10 h); higher = more growth (less inhibition)
[1] = system: E. coli TESEC Alr+ wild-type control; conditions: compound 0.1 mM; raw OD600 reference: median of DMSO wells 0.241, cell-free background 0.041
Experimental: (§1)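 TESEC Mtb Alr E. coli, or the Alr+ wild-type control, in 384-well plates with Prestwick library compounds at 0.1 mM and 1% DMSO, across arabinose induction levels of 1E3 to 1E7 nM. Growth is read as OD600 after 10 h at 37 °C in triplicate biological replicates.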

E. coli TESEC Mtb Alr [2] = conditions: compound 0.1 mM
Experimental: as §1

E. coli TESEC Mtb Asd = conditions: compound 0.1 mM
Experimental: (§2)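 TESEC E. coli strains in which the native enzyme is deleted and replaced by arabinose-inducible Mtb Asd, DapB, CysH or TrpD, each grown in its selective medium. Strains were screened against the Prestwick library at 0.1 mM and 1% DMSO in 384-well format at low and high arabinose induction. Growth is read as OD600 after 10 h in triplicate.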

E. coli TESEC Mtb DapB = conditions: compound 0.1 mM
Experimental: as §2

E. coli TESEC Mtb Alr [3] = conditions: compound 0.1 mM; remark: listed apart in the source
Experimental: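 TESEC Mtb Alr E. coli (ΔaraC ΔtolC ΔentC Δalr ΔdadX, arabinose-inducible Mtb Alr) or the Alr+ wild-type control strain, grown in defined M9-fructose medium without D-alanine in 96-well plates with Prestwick library compounds at 0.1 mM and 1% DMSO. Low Alr induction is 0.1 µM arabinose and high induction is 10 mM arabinose.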

[4] = arabinose 1000 nM, raw OD600 reference: median of DMSO wells 0.294, cell-free background 0.041
[5] = arabinose 10000 nM, raw OD600 reference: median of DMSO wells 0.264, cell-free background 0.041
[6] = arabinose 100000 nM, raw OD600 reference: median of DMSO wells 0.201, cell-free background 0.041
[7] = arabinose 1000000 nM, raw OD600 reference: median of DMSO wells 0.193, cell-free background 0.041
[8] = arabinose 10000000 nM, raw OD600 reference: median of DMSO wells 0.146, cell-free background 0.041
[9] = arabinose induction (level): High, raw OD600 reference: median of DMSO wells 0.331, cell-free background 0.041
[10] = arabinose induction (level): Low, raw OD600 reference: median of DMSO wells 0.417, cell-free background 0.041
[11] = arabinose induction (level): High, raw OD600 reference: median of DMSO wells […], cell-free background 0.041
[12] = arabinose induction (level): Low, raw OD600 reference: median of DMSO wells 0.227, cell-free background 0.041
[13] = arabinose 100 nM, raw OD600 reference: median of DMSO wells 0.413, cell-free background 0.052
[14] = arabinose 10000000 nM, raw OD600 reference: median of DMSO wells […], cell-free background 0.052

SMILES	growth [1]	growth (E. coli TESEC Mtb Alr [2]; [4])	growth (E. coli TESEC Mtb Alr [2]; [5])	growth (E. coli TESEC Mtb Alr [2]; [6])	growth (E. coli TESEC Mtb Alr [2]; [7])	growth (E. coli TESEC Mtb Alr [2]; [8])	growth (E. coli TESEC Mtb Asd; [9])	growth (E. coli TESEC Mtb Asd; [10])	growth (E. coli TESEC Mtb DapB; [11])	growth (E. coli TESEC Mtb DapB; [12])	growth (E. coli TESEC Mtb Alr [3]; [13])	growth (E. coli TESEC Mtb Alr [3]; [14])
Nc1ccc(S(=O)(=O)Nc2ncccn2)cc1 [Sulfadiazine]	0.257 ± 0.0066	0.288 ± 0.017	0.241 ± 0.0079	0.199 ± 0.036	0.1549 ± 0.0004	0.146 ± 0.0024	0.374 ± 0.043	0.414 ± 0.0071	0.184 ± 0.015	0.187 ± 0.023	0.411 ± 0.011	0.312 ± 0.066
COC(=O)C1=C(C)NC(C)=C(C(=O)OC)C1c1ccccc1[N+](=O)[O-] [Nifedipine]	0.0488 ± 0.00049	0.144 ± 0.0021	0.2006 ± 0.0018	0.136 ± 0.0053	0.0952 ± 0.0041	0.149 ± 0.0044	0.0844 ± 0.0011	0.0795 ± 0.0099	0.155 ± 0.018	0.216 ± 0.069	0.39 ± 0.0088	0.21 ± 0.039
O=C(CCCCCCC(=O)Nc1ccccc1)NO [Vorinostat]	0.253 ± 0.0073	0.295 ± 0.0062	0.238 ± 0.0041	0.164 ± 0.012	0.153 ± 0.0023	0.124 ± 0.011	0.195 ± 0.028	0.335 ± 0.061	0.174 ± 0.0062	0.204 ± 0.0056	0.415 ± 0.01	0.3 ± 0.021
Cc1cc(C(=O)NNCc2ccccc2)no1 [Isocarboxazid]	0.253 ± 0.0036	0.319 ± 0.014	0.28 ± 0.0081	0.234 ± 0.0096	0.198 ± 0.0079	0.158 ± 0.0025	0.492 ± 0.0092	0.441 ± 0.039	0.211 ± 0.023	0.239 ± 0.035	0.402 ± 0.014	0.362 ± 0.013
Cc1ccc(NC(=O)c2ccc(CN3CCN(C)CC3)cc2)cc1Nc1nccc(-c2cccnc2)n1 [Imatinib]	0.171 ± 0.0085	0.23 ± 0.0032	0.241 ± 0.00089	0.141 ± 0.009	0.119 ± 0.0081	0.161 ± 0.0024	0.185 ± 0.02	0.334 ± 0.063	0.185 ± 0.011	0.217 ± 0.02	0.4192 ± 0.0028	0.241 ± 0.018
Cc1cc(/C=C/c2ccc3cc(N(C)C)ccc3[n+]2C)c(C)n1-c1ccccc1 [Pyrvinium pamoate]	0.0976 ± 0.0031	0.0602 ± 0.0021	0.0614 ± 0.0072	0.0747 ± 0.009	0.0511 ± 0.00066	0.0872 ± 0.0092	0.071 ± 0.00096	0.0642 ± 0.0028	0.0704 ± 0.0048	0.0798 ± 0.011	0.142 ± 0.013	0.162 ± 0.025
O=C1NCC2(CCN(CCc3ccccc3)CC2)O1 [Fenspiride hydrochloride]	0.248 ± 0.0052	0.288 ± 0.013	0.27 ± 0.0043	0.199 ± 0.0053	0.185 ± 0.0044	0.148 ± 0.0017	0.366 ± 0.098	0.45 ± 0.025	0.199 ± 0.011	0.253 ± 0.048	0.415 ± 0.0097	0.336 ± 0.0092
Cc1onc(-c2c(Cl)cccc2Cl)c1C(=O)N[C@@H]1C(=O)N2[C@@H]1SC(C)(C)[C@@H]2C(=O)O [Dicloxacillin sodium salt hydrate]	0.222 ± 0.0048	0.226 ± 0.11	0.261 ± 0.0043	0.196 ± 0.02	0.185 ± 0.007	0.149 ± 0.0044	0.251 ± 0.056	0.311 ± 0.09	0.188 ± 0.028	0.226 ± 0.018	0.403 ± 0.0099	0.351 ± 0.017
